# Assay outcomes: PubChem, National Center for Advancing Translational Sciences (NCATS)
# TDP1 cell noCPT: qHTS for Inhibitors of human tyrosyl-DNA phosphodiesterase 1 (TDP1): qHTS in cells in absence of CPT | DT40 Tdp1-/- hTDP1 cells, no CPT, ATP luminescence, 48 h | Potency, µM (highest dose often 46.2 µM), for the others: at the top dose activity change, negative = growth inhibition, actives largely listed as inhibitors | 420,000 compounds, 15% hits | AID 686978, 2013; also: potency is read from the fitted curve at half-maximal effect; % is scaled to controls: 0 for no effect and ±100 for the full control effect; nearly all actives have a fitted effect of over 55% in size
#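 DT40 Tdp1-/-;hTDP1 cells, no CPT (DMSO vehicle only), 400 cells/well; compounds pin-transferred; ≥48 hr, 37 °C; CellTiter-Glo 30 min RT dark, luminescence read.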
# TDP1 cell CPT: qHTS for Inhibitors of human tyrosyl-DNA phosphodiesterase 1 (TDP1): qHTS in cells in presence of CPT; chicken DT40 Tdp1-/-;hTDP1 cells + 20 nM CPT, ATP luminescence, 48 h; Potency, µM (highest dose often 46.2 µM), for inactives: at the highest dose activity change, negative = growth inhibition, actives largely listed as inhibitors; 420,000 compounds, 12% hits; also: potency is read from the fitted curve at half-maximal effect; % is scaled to controls: 0 for no effect and ±100 for the full control effect; nearly all actives have a fitted effect of over 55% in size
#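 Cell growth measured by CellTiter-Glo luminescence after a minimum 48 h, 37 C compound exposure with 20 nM CPT in Tdp1-knockout DT40 cells stably expressing hTDP1, seeded 400/well; qHTS titration format.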
# miR-21 act: qHTS Assay for Modulators of miRNAs and/orActivators of miR-21; Potency, µM (highest dose often 38.3 µM), without a hit: top-dose activity change, positive = activation, most hits filed as activators; 340,000 tested, under 10 active; HeLa miR-21 FLuc reporter, luciferase, 48 h;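 also: % of control where 0% means no effect; miR-21 action dims this reporter so a rising signal means less miR-21 action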
#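 Compounds were titrated across several concentrations (up to approximately 40 uM) and incubated 48 hours with HeLa miR-21-FLuc reporter cells (miR-21 target sequence downstream of FLuc, endogenous miR-21). Readout was firefly luciferase luminescence after lytic detection reagent.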
# uPA generation: qHTS for Inhibitors of Cell Surface uPA Generation. cell surface uPA generation assay, qHTS. Potency, µM (highest dose often 38.3 µM), for the others: at the top dose activity change, negative = inhibition, hits mostly inhibitors. 330,000 compounds, 0.31% hits; active = well fitted inhibition curve with a large enough effect; inconclusive = small, poorly fitted or top-dose-only effect; inactive = no such curve, though single readings can be large or run the other way; tested in mouse RAW 264.7 cells; also: potency is read from the fitted curve at half-maximal effect; % is scaled to controls: 0 for no effect and ±100 for the full control effect; nearly all actives have a fitted effect of over 55% in size
# TDP1 inh: qHTS Assay for Inhibitors of Tyrosyl-DNA Phosphodiesterase (TDP1); Tyrosyl-DNA phosphodiesterase 1 (Homo sapiens), Q9NUW8; recombinant TDP1, AlphaScreen DNA substrate cleavage; Potency, µM (series often up to 130 µM), for the others: top-dose activity change, negative = inhibition, actives largely listed as inhibitors; 350,000 compounds, 0.28% hits; AID 485290, 2010; also: potency is read from the fitted curve at half-maximal effect; % is scaled to controls: 0 for no effect and ±100 for the full control effect; nearly all actives have a fitted effect of over 40% in size
# Target sequence (Q9NUW8 whole entry, looked up): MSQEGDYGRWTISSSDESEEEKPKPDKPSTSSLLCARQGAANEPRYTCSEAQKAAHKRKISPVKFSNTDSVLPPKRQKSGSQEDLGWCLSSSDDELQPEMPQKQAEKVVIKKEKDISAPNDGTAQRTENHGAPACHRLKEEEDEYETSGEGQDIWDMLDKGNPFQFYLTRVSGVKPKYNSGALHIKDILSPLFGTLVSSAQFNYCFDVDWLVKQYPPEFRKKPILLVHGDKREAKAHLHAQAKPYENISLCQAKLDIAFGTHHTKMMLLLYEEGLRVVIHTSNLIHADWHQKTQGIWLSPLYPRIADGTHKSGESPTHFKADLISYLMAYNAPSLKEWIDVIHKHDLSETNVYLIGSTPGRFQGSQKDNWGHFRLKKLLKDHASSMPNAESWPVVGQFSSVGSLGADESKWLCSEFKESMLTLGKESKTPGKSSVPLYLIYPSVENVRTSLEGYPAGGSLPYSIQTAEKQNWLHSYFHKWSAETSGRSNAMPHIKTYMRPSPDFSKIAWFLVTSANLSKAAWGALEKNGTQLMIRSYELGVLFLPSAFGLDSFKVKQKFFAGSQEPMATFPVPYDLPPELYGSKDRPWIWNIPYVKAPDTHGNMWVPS
#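 Here, a 5' biotin and 3' phosphotyrosine-FITC DNA oligonucleotide reports Tdp1 activity: intact substrate bridges AlphaScreen beads, while cleavage leaves a 3' phosphate and drops signal. All incubations at room temperature.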
# * = called active by the depositor; ? = inconclusive; . = not tested or not shown; [ ] = dose if it differs, or a comment. Only some compounds are listed: those with a hit (about 16% of all), similar ones and a draw of the others. Unless noted, calls follow the shape of the dose curve; as a rule, active = well fitted curve in the direction sought with a large enough effect; inconclusive = small, poorly fitted or top-dose-only effect, or another doubt; inactive = no such curve, though single readings can be large; an effect the other way counts as inactive or inconclusive.
SMILES,TDP1 cell noCPT,TDP1 cell CPT,miR-21 act,uPA generation,TDP1 inh
CCCCN(C(=O)c1ccc(COc2ccccc2)o1)c1c(N)n(CC(C)C)c(=O)[nH]c1=O,2.7%,-11.4%,.,-7.2%,0.3%
O=C(CN1C(=O)c2ccccc2Sc2ccc(C(=O)N3CCOCC3)cc21)Nc1ccc(Cl)cc1F,-0.7%,-10.6%,-5.4%,.,-4.7%
C=CC(=O)Nc1ccc(N(C)c2ccnc(Nc3ccc(N4CCN(C)CC4)cc3)n2)cc1,16.4µM*,?,.,?,11.7%
c1ccc2c(c1)Cn1nnnc1-2,-4.9%,-1.0%,-0.3%,.,3.2%
C=CCSc1nc2c(c(=O)[nH]c(=O)n2C)n1C(C)C,-25.8%,-7.4%,-32.8%,-10.8%,2.3%
Cc1cc(C)cc(-n2ccnc2SCC(=O)Nc2ccc(C)cc2C)c1,20.6µM*,16.4µM*,?,.,13.2%
CC1(C(=O)O)CCCN(C(=O)C2(c3ccc(Cl)cc3)CCCC2)C1 (stereo not given),-0.1%,7.4%,.,.,.
Cc1ccc(S(=O)(=O)N2CCN=C2SC(C)c2ccccc2)cc1 (stereo not given),?,?,-0.3%,-0.1%,-9.5%
O=C(Nc1cccc(C(=O)N2CCOCC2)c1)C1CCCC1,-8.9%,-3.7%,.,-0.6%,.
C/C(=C\C(=O)c1ccccc1)Nc1ccc(N2CCOCC2)cc1,?,-21.4%,-28.3%,-4.2%,8.0%
O=C(O)CCCCCN1C(=O)c2ccc(C(=O)O)cc2C1=O,3.1%,8.0%,1.0%,6.2%,0.0%
Cc1c(OCC(=O)N2CCC[C@@H]2C(=O)O)ccc2c3c(c(=O)oc12)CCC3,-7.0%,12.1%,-0.2%,2.2%,.
CCC(C)(C)n1nnnc1C(c1cc2cccc(C)c2[nH]c1=O)N1CCCC1 (stereo not given),-15.8%,?,-3.0%,.,8.2%
Cc1cc(O)c2c(c1O)C(=O)c1c(O)cc(C)c(O)c1C2=O,1.1%,-15.7%,.,.,10.2%[56.1 µM]
COC(=O)[C@@H]1CC2=CC(=O)CC[C@]2(C)[C@@]23O[C@@H]2C[C@@]2(C)[C@H](CC[C@@]24CCC(=O)O4)[C@@H]13,.,.,.,.,0.0%
COc1ccc(OC)c(C2=Nn3c(nnc3-c3ccccc3OC)SC2)c1,.,.,.,.,9.7%
COc1ccc(-c2nnc(CSc3ncnc4sc5c(c34)CCC5)o2)cc1OC,10.3µM*,?,-22.7%,5.2%,-2.4%
CCc1cc(=O)oc2c3c(cc(OCC(=O)NCc4ccco4)c12)OC(C)(C)CC3,?,?,1.5%,-5.6%,.
COC(=O)c1ccc(CSc2nc3ccccc3c(=O)n2-c2ccccc2)o1,?,?,-21.0%,7.7%,3.0%
O=C(Cc1ccc(F)cc1)NC(Cc1c[nH]c2ccccc12)C(=O)O (stereo not given),-15.1%,15.6%,0.0%,0.2%,.
CCOc1ccc(NC(=O)c2oc3ccccc3c2NC(=O)Cc2ccc(F)cc2)cc1,?,-6.3%,-2.3%,.,1.3%
Cc1c(C)c2ccc(OCC(=O)N3CCN(C(=O)C4COc5ccccc5O4)CC3)cc2oc1=O (stereo not given),2.31µM*,?,15.5%,-5.3%,0.7%
CCc1nc2ccccc2n1CCCCOc1cccc(C)c1,23.1µM*,?,28.5%,.,0.0%
O=S(=O)(Nc1ncccn1)c1ccccc1,16.4µM*,?,0.8%,2.1%,2.2%
C=C1C(=O)OC2C1CCC(C)C1C=CC(=O)C12C (stereo not given),2.91µM*,3.26µM*,.,5.8%,.
SMILES,TDP1 cell noCPT,TDP1 cell CPT,miR-21 act,uPA generation,TDP1 inh
O=C1CCCCC1(CCc1ccncc1)CCc1ccncc1,11.6µM*,18.4µM*,.,-4.7%,.
CCOC(=O)N1CCC(N2CCN(c3cc(C)ccc3C)CC2)CC1,?,29.1µM*,15.4%,.,-1.0%
CCc1ccc2[nH]c(=O)c(CN(CCCN3CCOCC3)C(=O)Nc3cccc(Cl)c3)cc2c1,14.6µM*,?,19.1%,-12.4%,7.7%
CCCNC(=O)c1ccc(N2CCC3(CC2)CC(c2cccc(Br)c2)=NO3)c(NC(=O)c2cccc(OC)c2)c1,?,?,.,-3.1%,-0.5%
CCN(C(=O)Cn1nc(C)c([N+](=O)[O-])c1C)c1c(N)n(Cc2ccccc2)c(=O)[nH]c1=O,-0.9%,-19.2%,.,0.4%,.
CCc1ccccc1NC(=O)CNC(=O)c1ccc(OCc2cn3ccccc3n2)cc1,-21.0%,?,.,2.5%,28.2µM*
O=C(Nc1ccc([N+](=O)[O-])cc1)C(Cc1ccccc1)N1C(=O)c2cccc3cccc(c23)C1=O (stereo not given),5.17µM*,?,-5.6%,1.5%,2.7%
CN=CC1=C(O)c2ccccc2C1=O,10.7%,-2.1%,-13.2%,-4.8%,0.0%
COc1ccc(O)c(C(=O)c2cnc3c(c2)CN(C)C(=O)N3)c1,18.4µM*,18.4µM*,15.6%,?,-2.6%
C[C@@H]1CCC2[C@@H](C)[C@@H](O)O[C@@H]3O[C@@]4(C)CC[C@@H]1[C@@]23OO4 (stereo not given in full),0.0944µM*,0.0411µM*,.,.,6.4%
CCC1=Nc2cc(C(=O)NCCCOC)ccc2Sc2ccccc21,1.16µM*,1.46µM*,16.5%,-10.2%,9.6%
COCCn1c(=O)c(-c2ccc(Cl)cc2)nc2cnc(Oc3ccccc3)nc21,-26.8%,0.5%,.,.,.
CCc1ccc(Nc2ccc(C(N)=O)cc2[N+](=O)[O-])cc1,23.1µM*,?,-4.7%,8.2%,7.1%
N#Cc1ncc(-c2ccc3c(c2)OCCOCCOCCOCCOCCO3)nc1C#N,13µM*,11.6µM*,?,-1.8%,5.3%
O=C(c1cc(C(F)(F)F)cc(C(F)(F)F)c1)N1CCC2(CCCN(Cc3ccccc3)C2)CC1,-19.7%,10.0%,.,.,.
Cc1cc(SCC(=O)N/N=C/c2ccc(O)c(O)c2)c(C)cc1Br,16.4µM*,20.6µM*,-2.8%,-5.4%,5.6%
CCOC(=O)c1oc2ccc(S(=O)(=O)Nc3ccc4c(c3)n(C)c(=O)n4C)cc2c1C,20.6µM*,?,18.8%,?,4.6%
COc1ccc([C@@H]2[C@@H]3C(=O)N(C(C)(C)C)C(=O)[C@@H]3[C@]3(Cc4ccccc4)C(=O)N(c4ccc(Br)cc4)C(=O)N23)cc1,23.1µM*,23.1µM*,-19.5%,-5.7%,.
Oc1ccc(-c2cn3c(n2)SCC3)cc1,-22.1%,-18.4%,-18.0%,-9.6%,6.6%
O=c1c(-c2ccccc2)nc2cncnc2n1Cc1ccc(F)cc1,20.6µM*,?,.,.,.
